From PubChem BioAssay AID1159580 (chemical genetic matrix, 2015)
Out of some 5,500 compounds screened, about 2,000 (36%) were called active. Not shown: some 18% with an inconclusive outcome. Cut-off read from the data, not from the text of the source: active = normalized growth mostly below about 0.91 (no sharp cut-off); inconclusive = no clear call, values can overlap the other calls; inactive = mostly above about 0.92. Some of the results follow.

Experiment: chemical genetic growth profiling, strain panel (AID 1159580);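 note: tested at 20 µM; growth read once vehicle control cultures reached saturation at 30 °C; 1 = growth at the plate median or of vehicle wells; lower values mean less growth of the strain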
Details: S. cerevisiae deletion strains, growth OD

Measured: normalized growth

CC(C)(C)c1ccc(C(=O)Nc2ccc(C(F)(F)F)cc2)s1
active: locus YHR030C, strain SLT2, stronger effect = lower value 0.821
inactive: locus YAR019C, strain CDC15, stronger effect = lower value 0.985 | locus YBL105C, strain PKC1, stronger effect = lower value 0.991 | locus YBR135W, strain CKS1, stronger effect = lower value 0.994 | locus YBR136W, strain MEC1, stronger effect = lower value 0.972 | locus YBR160W, strain CDC28, stronger effect = lower value 0.984 | locus YDL017W, strain CDC7, stronger effect = lower value 0.997 | locus YDL028C, strain MPS1, stronger effect = lower value 0.967 | locus YDL101C, strain DUN1, stronger effect = lower value 1.01 | locus YDL108W, strain KIN28, stronger effect = lower value 0.972 | locus YDL132W, strain cdc53, stronger effect = lower value 0.988 | locus YDL214C, strain PRR2, stronger effect = lower value 0.952 | locus YDR052C, strain DBF4, stronger effect = lower value 0.996 | locus YDR054C, strain cdc34, stronger effect = lower value 0.989 | locus YDR226W, strain ADK1, stronger effect = lower value 0.976 | locus YDR477W, strain SNF1, stronger effect = lower value 0.952 | locus YER123W, strain YCK3, stronger effect = lower value 0.968 | locus YER133W, strain GLC7, stronger effect = lower value 0.977 | locus YFL009W, strain cdc4, stronger effect = lower value 0.976 | locus YFL029C, strain CAK1, stronger effect = lower value 0.987 | locus YFR003C, strain YPI1, stronger effect = lower value 0.999 | locus YFR019W, strain FAB1, stronger effect = lower value 0.972 | locus YFR028C, strain CDC14, stronger effect = lower value 0.985 | locus YGR040W, strain KSS1, stronger effect = lower value 0.954 | locus YGR052W, strain FMP48, stronger effect = lower value 1 | locus YGR092W, strain DBF2, stronger effect = lower value 0.966 | locus YHR079C, strain IRE1, stronger effect = lower value 0.963 | locus YHR082C, strain KSP1, stronger effect = lower value 0.991 | locus YHR205W, strain SCH9, stronger effect = lower value 0.92 | locus YIL147C, strain SLN1, stronger effect = lower value 0.989 | locus YJL095W, strain BCK1, stronger effect = lower value 0.957 | locus YJL128C, strain PBS2, stronger effect = lower value 0.943 | locus YJL157C, strain FAR1, stronger effect = lower value 0.976 | locus YJR016C, strain ILV3, stronger effect = lower value 0.996 | locus YJR066W, strain TOR1 (second series), stronger effect = lower value 0.967 | locus YJR066W, strain TOR1, stronger effect = lower value 0.929 | locus YKL048C, strain ELM1, stronger effect = lower value 0.988 | locus YKL067W, strain YNK1, stronger effect = lower value 0.944 | locus YKL101W, strain HSL1, stronger effect = lower value 0.935 | locus YKL193C, strain SDS22, stronger effect = lower value 0.986 | locus YKL203C, strain TOR2, stronger effect = lower value 1.05 | locus YLR113W, strain HOG1, stronger effect = lower value 0.863 | locus YLR133W, strain CKI1, stronger effect = lower value 0.971 | locus YLR403W, strain SFP1, stronger effect = lower value 0.974 | locus YML070W, strain DAK1, stronger effect = lower value 0.944 | locus YMR001C, strain CDC5, stronger effect = lower value 0.995 | locus YMR205C, strain PFK2 (second series), stronger effect = lower value 0.975 | locus YMR277W, strain FCP1, stronger effect = lower value 0.966 | locus YNL006W, strain LST8, stronger effect = lower value 0.981 | locus YNL020C, strain ARK1, stronger effect = lower value 0.973 | locus YNL161W, strain CBK1, stronger effect = lower value 0.985 | locus YNL183C, strain NPR1, stronger effect = lower value 1.01 | locus YNL207W, strain RIO2, stronger effect = lower value 0.991 | locus YNL222W, strain SSU72, stronger effect = lower value 0.988 | locus YNL307C, strain MCK1 (second series), stronger effect = lower value 0.99 | locus YOL078W, strain AVO1, stronger effect = lower value 0.989 | locus YOL136C, strain PFK27, stronger effect = lower value 0.939 | locus YOR061W, strain CKA2, stronger effect = lower value 1 | locus YOR119C, strain RIO1, stronger effect = lower value 0.993 | locus YOR231W, strain MKK1, stronger effect = lower value 0.925 | locus YOR329C, strain SCD5, stronger effect = lower value 0.999 | locus YPL031C, strain PHO85, stronger effect = lower value 0.977 | locus YPL153C, strain RAD53, stronger effect = lower value 0.951 | locus YPL204W, strain HRR25, stronger effect = lower value 0.951 | locus YPL209C, strain IPL1, stronger effect = lower value 0.991 | locus YPL256C, strain CLN2, stronger effect = lower value 0.899 | locus YPR025C, strain CCL1, stronger effect = lower value 1 | locus YPR106W, strain ISR1, stronger effect = lower value 0.98 | locus YPR111W, strain DBF20, stronger effect = lower value 0.955 | strain NNK1, stronger effect = lower value 0.98 | strain TSCII, stronger effect = lower value 0.983
